The record followed here is PubChem BioAssay (Tox21).

SMILES strings stand for the structures. Values without a mark were called inactive. Results filed as inconclusive are left out. Activity calls are given as the source filed them. Unless noted, calls follow the shape of the dose curve; as a rule, active = well fitted curve in the direction sought with a large enough effect in the repeat runs; inconclusive = weak or mixed curves; inactive = no such curve, though single readings can be large; an effect the other way counts as inactive or inconclusive.

Assay [1] can be described thus: qHTS assay to test for compound auto fluorescence at 535 nm (green) in HEK293 cells (AID 720680). (In qHTS, concentration-response curves come from the screen itself.)
Assay [2] is described as follows: qHTS assay to test for compound auto fluorescence at 460 nm (blue) in HEK293 cell free culture (AID 720681). The essentials: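 Blue fluorescence (Ex 405/Em 460 nm, triamterene-equivalent) was read immediately after pin transfer of compound or DMSO into medium (DMEM, 10% FBS) without cells.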
The nature of assay [3]: qHTS assay to test for compound auto fluorescence at 535 nm (green) in HEK293 cell free culture (AID 720682). The essentials: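 Green-label autofluorescence (485 nm excitation, 535 nm emission) measured on compound added to cell-free culture medium (DMEM, 10% FBS). Output is expressed relative to fluorescein.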
The nature of assay [4]: qHTS assay to test for compound auto fluorescence at 590 nm (red) in HEK293 cell free culture (AID 720683). The essentials: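 Red-channel autofluorescence of compounds in culture medium (DMEM, 10% FBS), no cells, measured at 540/590 nm. Rose Bengal sodium is the reference fluorophore for equivalence.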
Assay [5] in a line: qHTS assay to test for compound auto fluorescence at 590 nm (red) in HepG2 cell free culture (AID 720684). In outline:
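Cell-free; medium MEM + 10% FBS; compound or DMSO added by pintool; read Ex 540/Em 590 nm; Rose Bengal sodium as red reference fluorophore.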

Assay [6] is described as follows: qHTS assay to test for compound auto fluorescence at 460 nm (blue) in HepG2 cell free culture (AID 720685). The essentials: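 Cell-free plates of MEM plus 10% FBS received 23 nL compound or DMSO vehicle; blue-channel (405/460 nm) intensity scored against triamterene as reference fluorophore.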
Assay [7] in a line: qHTS assay to test for compound auto fluorescence at 535 nm (green) in HepG2 cell free culture (AID 720686).
Assay [8] is described as follows: qHTS assay to test for compound auto fluorescence at 460 nm (blue) in HepG2 cells (AID 720687). In outline:
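Blue-channel autofluorescence (Ex/Em 405/460 nm, triamterene-equivalent) was measured after 1 hr compound exposure at 37 C, 5% CO2. Cells were HepG2, plated overnight at 37 C in MEM plus 10% FBS.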

Assay [9] has as its target Glucocorticoid receptor (Homo sapiens) (UniProt P04150). Kind of assay: qHTS assay to identify small molecule agonists of the glucocorticoid receptor (GR) signaling pathway (AID 720691; active = well fitted activation curve with a large enough effect in the signal ratio in the repeat runs, not every such curve was filed as active; the % refers to the signal ratio). In outline:
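HeLa GR-bla reporter line; cells pre-incubated 4 h, compound in DMSO 18 h at 37 C; LiveBLAzer B/G FRET substrate 2 h RT; fluorescence intensity read-out.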

For assay [10] the target is unchanged. The experiment in a line: qHTS assay to identify small molecule antagonists of the glucocorticoid receptor (GR) signaling pathway (AID 720692; active = well fitted inhibition curve with a large enough effect in the signal ratio in the repeat runs, not every such curve was filed as active; the % refers to the signal ratio). The essentials: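 Read-out: beta-lactamase FRET substrate fluorescence, 2 h at room temperature, in HeLa cells stably carrying a GRE-driven bla reporter. Compounds were co-incubated with 5 nM dexamethasone agonist (final) for 18 h at 37 C.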

Assay [11] can be described thus: qHTS assay to identify small molecule antagonists of the glucocorticoid receptor (GR) signaling pathway - cell viability counter screen (AID 720693). Also: nearly all actives have a fitted effect of over 55% in size.
A short description of assay [12]: qHTS assay for identifying genotoxic compounds that show differential cytotoxicity against isogenic chicken DT40 cell lines with known DNA damage response pathways - wild type cell line (AID 743012). Also: nearly all actives have a fitted effect of over 60% in size. Also: potency is read from the fitted curve at half-maximal effect. The essentials: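 CellTiter-Glo luminescence readout of viability in wild type DT40 cells after 40 h compound exposure at 37 C/5% CO2; 300 cells/well; reagent incubated 30 min at room temperature before reading.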

Assay [13] can be described thus: qHTS assay for identifying genotoxic compounds that show differential cytotoxicity against isogenic chicken DT40 cell lines with known DNA damage response pathways - Rev3 mutant cell line (AID 743014). Also: nearly all actives have a fitted effect of over 55% in size. Also: potency is read from the fitted curve at half-maximal effect.
Assay [14] is described as follows: qHTS assay for identifying genotoxic compounds that show differential cytotoxicity against isogenic chicken DT40 cell lines with known DNA damage response pathways - Rad54/Ku70 mutant cell line (AID 743015). Also: nearly all actives have a fitted effect of over 60% in size. Also: potency is read from the fitted curve at half-maximal effect.
Assay [15] is described as follows: qHTS assay to identify small molecule antagonists of the androgen receptor (AR) signaling pathway - cell viability counter screen (AID 743033; also: nearly all actives have a fitted effect of over 45% in size).
Assay [16] can be described thus: qHTS assay to identify small molecule antagonists of the androgen receptor (AR) signaling pathway using the MDA cell line - cell viability counter screen (AID 743041; also: nearly all actives have a fitted effect of over 45% in size). The essentials:
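Viability read by CellTiter-Fluor fluorescence in the same wells as the antagonist screen, added after 15.5 h of a 16 h, 37C exposure. Human breast carcinoma MDA-kb2 AR-luc cells, compounds co-dosed with agonist R1881.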

The target of assay [17] is Androgen receptor (Homo sapiens) (UniProt P10275). The experiment in a line: qHTS assay to identify small molecule antagonists of the androgen receptor (AR) signaling pathway (AID 743035; active = well fitted inhibition curve with a large enough effect in the signal ratio in the repeat runs, not every such curve was filed as active; the % refers to the signal ratio). The essentials: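 AR-bla HEK293 reporter cells; 4 h settle at 37C/5% CO2; compound + R1881 agonist, 16 h at 37C; LiveBLAzer B/G FRET substrate 2 h RT; fluorescence intensity read. qHTS format.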
Androgen receptor (Homo sapiens), sequence (P10275 whole entry, looked up): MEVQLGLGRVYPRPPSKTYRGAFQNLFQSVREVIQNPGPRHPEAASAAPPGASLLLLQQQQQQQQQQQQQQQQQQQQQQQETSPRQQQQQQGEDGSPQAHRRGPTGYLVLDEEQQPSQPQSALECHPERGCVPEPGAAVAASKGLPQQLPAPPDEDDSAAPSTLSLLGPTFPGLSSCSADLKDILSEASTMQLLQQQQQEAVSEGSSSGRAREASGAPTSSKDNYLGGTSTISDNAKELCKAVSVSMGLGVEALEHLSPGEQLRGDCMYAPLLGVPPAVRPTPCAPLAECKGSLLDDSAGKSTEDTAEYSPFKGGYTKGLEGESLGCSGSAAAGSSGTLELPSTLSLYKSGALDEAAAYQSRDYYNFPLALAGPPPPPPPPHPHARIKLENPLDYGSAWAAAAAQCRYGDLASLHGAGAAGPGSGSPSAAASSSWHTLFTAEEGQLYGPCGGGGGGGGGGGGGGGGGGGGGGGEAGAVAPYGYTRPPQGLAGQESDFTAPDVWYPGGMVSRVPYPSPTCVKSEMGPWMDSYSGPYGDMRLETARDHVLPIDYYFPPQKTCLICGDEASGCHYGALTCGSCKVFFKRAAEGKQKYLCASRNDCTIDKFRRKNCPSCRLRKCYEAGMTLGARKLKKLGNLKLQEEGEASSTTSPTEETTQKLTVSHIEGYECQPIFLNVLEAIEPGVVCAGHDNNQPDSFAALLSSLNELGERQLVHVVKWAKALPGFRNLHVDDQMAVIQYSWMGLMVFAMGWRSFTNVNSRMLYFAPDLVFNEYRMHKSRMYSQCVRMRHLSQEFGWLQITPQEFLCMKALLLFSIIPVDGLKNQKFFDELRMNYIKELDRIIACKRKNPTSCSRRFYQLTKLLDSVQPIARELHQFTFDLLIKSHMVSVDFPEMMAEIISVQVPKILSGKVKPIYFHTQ

Assay [18] has the same target. The experiment in a line: qHTS assay to identify small molecule agonists of the androgen receptor (AR) signaling pathway (AID 743036; active = well fitted activation curve with a large enough effect in the signal ratio in the repeat runs, with a control signal flat, not every such curve was filed as active; the % refers to the signal ratio). The essentials:
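AR-UAS-bla HEK293 cells, plated 4 h before dosing, were treated with compound for 16 h at 37C. beta-Lactamase reporter read after 2 h with LiveBLAzer B/G FRET substrate at room temperature.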

For assay [19] the target is unchanged. Kind of assay: qHTS assay to identify small molecule agonists of the androgen receptor (AR) signaling pathway using the MDA cell line (AID 743040; also: nearly all actives have a fitted effect of over 20% in size). The essentials: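 Luciferase agonist assay: 16 h compound exposure at 37C without CO2 in MDA-kb2 AR-luc cells, whose MMTV promoter responds to both AR and GR. Luminescence measured after 30 min room-temperature incubation with ONE-Glo.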

Assay [20] has the same target. Kind of assay: qHTS assay to identify small molecule antagonists of the androgen receptor (AR) signaling pathway using the MDA cell line (AID 743042; also: nearly all actives have a fitted effect of over 55% in size). The essentials: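 Antagonist mode: compounds plus R1881 agonist added to MDA-kb2 AR-luc cells, incubated 16 h at 37C. Luciferase reporter luminescence quantified, with multiplexed CellTiter-Fluor readout for cell viability.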
% is scaled to controls: 0 for no effect and ±100 for the full control effect.

Glucocorticoid receptor (Homo sapiens), sequence (P04150 whole entry, looked up): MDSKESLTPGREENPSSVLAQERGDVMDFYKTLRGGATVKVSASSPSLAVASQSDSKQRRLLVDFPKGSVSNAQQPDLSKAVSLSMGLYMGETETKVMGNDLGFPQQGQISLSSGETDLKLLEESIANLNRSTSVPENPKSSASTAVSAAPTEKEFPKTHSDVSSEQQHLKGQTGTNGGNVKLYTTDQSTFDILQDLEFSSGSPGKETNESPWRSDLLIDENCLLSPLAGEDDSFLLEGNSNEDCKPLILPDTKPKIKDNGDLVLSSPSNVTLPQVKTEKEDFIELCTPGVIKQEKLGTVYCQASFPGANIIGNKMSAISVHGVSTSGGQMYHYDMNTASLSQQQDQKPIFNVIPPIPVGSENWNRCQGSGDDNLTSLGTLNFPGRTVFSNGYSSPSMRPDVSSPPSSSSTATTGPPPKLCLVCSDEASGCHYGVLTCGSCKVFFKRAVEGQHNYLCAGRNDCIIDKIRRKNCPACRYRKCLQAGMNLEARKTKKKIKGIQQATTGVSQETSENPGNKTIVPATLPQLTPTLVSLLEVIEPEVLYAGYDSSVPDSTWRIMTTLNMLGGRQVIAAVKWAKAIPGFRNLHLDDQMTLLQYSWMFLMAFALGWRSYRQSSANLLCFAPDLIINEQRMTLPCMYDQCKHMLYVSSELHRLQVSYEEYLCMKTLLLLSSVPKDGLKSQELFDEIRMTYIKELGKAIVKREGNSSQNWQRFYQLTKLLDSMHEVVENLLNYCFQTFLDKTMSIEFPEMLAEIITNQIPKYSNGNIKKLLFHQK

Take `O=C1CC[C@H](C(=O)N2CCCCC2)N1`: the call in assay [1], in assay [2], in [3], in assay [4], in assay [5] and in assay [6] was inactive. Besides, the call in assay [7], in assay [8], in assay [10], in assay [15] and in [16] was inactive. Besides, the Potency entry in assay [9], in assay [11], in assay [12], in [13] and in assay [14] was “inactive” in each case.
As for `F[Si-2](F)(F)(F)(F)F`, the call in assay [1], in assay [2], in assay [3], in assay [4], in assay [5] and in [6] was inactive. Moreover, the outcome in [7], in assay [8], in [10], in [15] and in [16] was inactive. Besides, the Potency result in assay [9], in assay [11], in assay [12], in [13] and in assay [14] was “inactive” each time.
Take `O=[Si]=O`: the call in assay [1], in assay [2], in assay [3], in assay [4], in [5] and in [6] was inactive. In addition, the compound was called inactive in [7], in assay [8], in [10], in assay [15] and in assay [16]. The Potency result in assay [9], in [11], in assay [12], in [13] and in assay [14] was “inactive” throughout.
On to `Cc1ccc2c(c1)c1c3n2CCNC3CCC1` (stereo not given), for which the outcome in assay [1], in [2], in [3], in assay [4], in assay [5] and in assay [6] was inactive. Moreover, the call in assay [7], in [8], in [10], in assay [15] and in assay [16] was inactive. Moreover, the Potency entry in assay [9] and in assay [11] was “inactive” each time. Moreover, the Potency in [12] is 11.9 µM (active); in assay [13], 11.9 µM (active); in assay [14], 16.8 µM (active).
Take `O=C(O)CCNC(=O)c1ccccc1`: the compound was classed as inactive in assay [1], in [2], in assay [3], in [4], in assay [5] and in [6]. For the same compound, the result in [7], in assay [8], in assay [10], in assay [15] and in assay [16] was inactive. Besides, the Potency result in [9], in assay [11], in assay [12], in assay [13] and in [14] was “inactive” in each case.
On to `CN[C@@H]1[C@H](O)[C@H](NC)[C@H]2O[C@@]3(O)C(=O)C[C@@H](C)O[C@H]3O[C@@H]2[C@H]1O`, for which the fluorescence, % of fluorescein in [1] is 0.0714% [at 18.6 µM]. For the same compound, the fluorescence, % of fluorescent control in assay [2] is 0.0087% [at 18.6 µM]; in [4], 0.386% [at 18.6 µM]; in [6] it was 0.0605% [at 18.6 µM]; in assay [8], 0.0309% [at 18.6 µM]. In addition, the activity change in [3] is 0.0093% [at 18.6 µM]. Further, the fluorescence, % of Rose Bengal in assay [5] was 0.555% [at 18.6 µM]. Besides, in assay [7], the fluorescence, % of fluorescein control was 0.0131% [at 18.6 µM]. The Potency result in assay [9], in assay [11], in assay [12], in assay [13], in assay [14] and in assay [17] was “inactive” in each case. The compound was called inactive in assay [10], in assay [18], in [19], in assay [16] and in assay [20].
For `O=C(O)c1ccccc1C(=O)OCc1ccccc1`, the compound was called inactive in assay [1], in assay [2], in [3], in [4], in assay [5] and in [6]. For the same compound, the compound was classed as inactive in assay [7], in assay [8], in assay [10], in assay [15], in assay [18] and in [19]. Further, the outcome in [16] and in assay [20] was inactive. The Potency result in assay [9], in assay [11], in assay [12], in assay [13] and in assay [14] was “inactive” in each case.
Consider `Cc1ccccc1C(=O)N1CC/C(=N\OS(=O)(=O)O)c2ccc(Cl)cc21`, for which the outcome in [1], in assay [2], in assay [3], in [4], in [5] and in assay [6] was inactive. Further, the call in [7], in assay [8], in [10], in assay [15] and in [16] was inactive. Moreover, the Potency result in assay [9], in assay [11], in assay [12], in assay [13] and in [14] was “inactive” each time.
Regarding `CO[Si](CCCCl)(OC)OC`, the compound was classed as inactive in assay [1], in assay [2], in assay [3], in [4], in [5] and in assay [6]. The compound was called inactive in assay [7], in assay [8], in [10], in [15] and in assay [16]. In addition, the Potency entry in assay [9], in [11], in assay [12], in assay [13] and in [14] was “inactive” in each case.
In the case of `COCCOCCOCCOC`, the outcome in [1], in [2], in assay [3], in assay [4], in [5] and in [6] was inactive. The compound was classed as inactive in [7], in [8], in assay [10], in [15] and in assay [16]. For the same compound, the Potency result in assay [9], in assay [11], in assay [12], in assay [13] and in assay [14] was “inactive” throughout.
In the case of `C=C[C@@H](C)CCC=C(C)C`, the outcome in assay [1], in [2], in assay [3], in assay [4], in [5] and in [6] was inactive. Further, the call in [7], in assay [8], in assay [10], in assay [15] and in assay [16] was inactive. Further, the Potency entry in [9], in assay [11], in assay [12], in assay [13] and in assay [14] was “inactive” in each case.
Consider `CC(=O)c1ccc2c(c1)CCCC2`, for which the compound was called inactive in [1], in [2], in assay [3], in assay [4], in assay [5] and in assay [6]. The result in assay [7], in assay [8], in assay [10], in assay [15] and in [16] was inactive. Besides, the Potency result in [9], in assay [11], in assay [12], in assay [13] and in assay [14] was “inactive” throughout.
Consider `C/C=C(\C)C(=O)OCC/C=C\CC`, for which the result in assay [1], in assay [2], in [3], in assay [4], in assay [5] and in assay [6] was inactive. Moreover, the compound was classed as inactive in assay [7], in [8], in assay [10], in assay [15] and in assay [16]. Further, the Potency entry in assay [9], in assay [11], in assay [12], in assay [13] and in [14] was “inactive” in each case.
In the case of `CCc1nccnc1C`, the compound was called inactive in assay [1], in assay [2], in assay [3], in assay [4], in assay [5] and in [6]. Further, the compound was classed as inactive in assay [7], in assay [8], in assay [10], in assay [15] and in [16]. For the same compound, the Potency result in assay [9], in assay [11], in assay [12], in assay [13] and in assay [14] was “inactive” each time.
With `CCCCCCCCC(=O)OCC`, the result in assay [1], in [2], in [3], in assay [4], in assay [5] and in assay [6] was inactive. For the same compound, the compound was classed as inactive in assay [7], in assay [8], in assay [10] and in assay [15]. Moreover, the Potency result in assay [9], in [11], in assay [12], in assay [13] and in assay [14] was “inactive” each time.
